Experimental data as given in PubChem BioAssay (NCI).
The panel holds about 83,000 compounds, 20% with a hit somewhere; the sample as a whole holds those more often.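 Assay: single dose, 48 h. Readout: percent growth (0 = no net growth; negative = cell death). Active: <10.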 Activity calls are given as the source filed them.

Experiments:
Assay in all cases: NCI-60 one-dose screen, 48 h (100 = growth as untreated, 0 = no growth, -100 = all killed)
NCI-H226 lung = conditions: 10 µM
NCI-H322M lung = conditions: 10 µM
HOP-62 NSCLC = conditions: 10 µM
NCI-H460 lung = conditions: 10 µM
NCI-H522 lung = conditions: 10 µM
A549/ATCC NSCLC = conditions: 10 µM
COLO 205 colon = conditions: 10 µM
DU-145 prostate = conditions: 10 µM
SF-268 CNS = conditions: 10 µM
SF-295 CNS = conditions: 10 µM
SF-539 CNS = conditions: 10 µM
M14 melanoma = conditions: 10 µM
HCT-15 colon = conditions: 10 µM
HT29 colon = conditions: 10 µM
SNB-75 CNS = conditions: 10 µM
SNB-19 CNS = conditions: 10 µM
PC-3 prostate = conditions: 10 µM
SK-MEL-5 melanoma = conditions: 10 µM
UACC-62 melanoma = conditions: 10 µM
HL-60(TB) leukemia = conditions: 10 µM unless noted

Measured: growth

O=C(/C=C/c1cccc(Br)c1)c1nc2ccccc2n1Cc1ccc(F)cc1
active: SF-539 CNS 8.26% | HCT-15 colon -31.6% | HT29 colon 7.15% | HL-60(TB) leukemia 3.12%
inactive: NCI-H226 lung 14.5% | NCI-H322M lung 75.8% | HOP-62 NSCLC 38.3% | NCI-H460 lung 33.1% | NCI-H522 lung 59.4% | A549/ATCC NSCLC 52.2% | COLO 205 colon 79.3% | DU-145 prostate 30.2% | SF-268 CNS 62.6% | SF-295 CNS 62.9% | M14 melanoma 30.7% | SNB-75 CNS 32.9% | SNB-19 CNS 47.1% | PC-3 prostate 23.8% | SK-MEL-5 melanoma 58.3% | UACC-62 melanoma 22.4%

CCCCCCCCc1ccc(C(=O)Nc2cccc(O)c2)cc1
inactive: HL-60(TB) leukemia 56.5%

O=C(/C=C/c1ccccc1Cl)c1nc2ccccc2n1Cc1ccc(F)cc1
active: NCI-H226 lung -75.1% | NCI-H322M lung -42.1% | HOP-62 NSCLC -77.5% | NCI-H460 lung -54.6% | NCI-H522 lung -81.2% | A549/ATCC NSCLC -44.3% | COLO 205 colon -83.5% | DU-145 prostate -34.8% | SF-268 CNS -2.61% | SF-295 CNS -86.8% | SF-539 CNS -94.4% | M14 melanoma -79.4% | HCT-15 colon -83.1% | HT29 colon -85.6% | SNB-75 CNS 6.88% | SNB-19 CNS -79.2% | PC-3 prostate -57.3% | SK-MEL-5 melanoma -86.5% | UACC-62 melanoma -93.2% | HL-60(TB) leukemia -38.4%

COC(=O)C[C@](O)(CCC(C)C)C(=O)O[C@@H]1C(OC)=C[C@]23CCCN2CCc2cc4c(cc2[C@H]13)OCO4
active: NCI-H226 lung -55.1% | NCI-H322M lung -25.1% | HOP-62 NSCLC -50.4% | NCI-H460 lung -20.6% | NCI-H522 lung -80.7% | A549/ATCC NSCLC -27.1% | COLO 205 colon -84.7% | DU-145 prostate -26.7% | SF-268 CNS -21.3% | SF-295 CNS -35.5% | SF-539 CNS -77.1% | M14 melanoma -89% | HCT-15 colon -32.9% | HT29 colon -62.1% | SNB-75 CNS -32.9% | SNB-19 CNS -16.9% | PC-3 prostate -19% | SK-MEL-5 melanoma -95.4% | UACC-62 melanoma -92.5% | HL-60(TB) leukemia -31%

O=C(/C=C/c1ccc(Br)cc1)c1nc2ccccc2n1Cc1ccc(Br)cc1
active: NCI-H226 lung -70.1% | HOP-62 NSCLC -22.1% | NCI-H460 lung -14.4% | NCI-H522 lung -39.8% | COLO 205 colon -39.8% | SF-295 CNS -34.9% | SF-539 CNS -60.2% | M14 melanoma -26.7% | HCT-15 colon -68.4% | HT29 colon -27.6% | SNB-19 CNS -66.9% | SK-MEL-5 melanoma 1.54% | UACC-62 melanoma -66.5% | HL-60(TB) leukemia -13.2%
inactive: NCI-H322M lung 39% | A549/ATCC NSCLC 30% | DU-145 prostate 17.9% | SF-268 CNS 29.9% | SNB-75 CNS 45% | PC-3 prostate 18.7%

COC(=O)c1ccc(-n2cc(CCCN(CCNc3ccnc4cc(Cl)ccc34)C(=O)CCC(=O)O[C@@H]3O[C@@H]4OC5(C)CC[C@H]6[C@H](C)CC[C@@H]([C@H]3C)[C@@]46OO5)nn2)cc1
inactive: NCI-H226 lung 48.4% | NCI-H322M lung 71% | HOP-62 NSCLC 64.5% | NCI-H460 lung 52.1% | A549/ATCC NSCLC 44.4% | COLO 205 colon 14.8% | DU-145 prostate 59.8% | SF-268 CNS 59.2% | SF-295 CNS 43.8% | SF-539 CNS 39% | M14 melanoma 47.1% | SNB-75 CNS 67.3% | SNB-19 CNS 63.7% | PC-3 prostate 39.7% | UACC-62 melanoma 36.8%
active: NCI-H522 lung 7.38% | HCT-15 colon -4.92% | HT29 colon 5.91% | SK-MEL-5 melanoma -70.1% | HL-60(TB) leukemia -30.7%

O=C(NC([Se])=NC1CCCCC1)c1ccccc1
inactive: NCI-H226 lung 58.7% | HOP-62 NSCLC 15.3% | NCI-H460 lung 11.6% | A549/ATCC NSCLC 21.1% | COLO 205 colon 49.2% | DU-145 prostate 46.2% | SF-268 CNS 96.2% | SF-539 CNS 14.3% | M14 melanoma 69.8% | HCT-15 colon 44% | HT29 colon 29.7% | SNB-75 CNS 17.8% | SNB-19 CNS 24.6% | PC-3 prostate 51.3% | SK-MEL-5 melanoma 18% | HL-60(TB) leukemia 16%
active: NCI-H322M lung 4.78% | NCI-H522 lung -30.9% | SF-295 CNS 8.53% | UACC-62 melanoma 9.12%

C[C@H]1[C@H](OC(=O)CCC(=O)Nc2cnccn2)O[C@@H]2OC3(C)CC[C@H]4[C@H](C)CC[C@@H]1[C@@]24OO3
inactive: NCI-H226 lung 74.8% | NCI-H322M lung 77.4% | HOP-62 NSCLC 53.6% | NCI-H460 lung 29.6% | A549/ATCC NSCLC 62.6% | COLO 205 colon 11.9% | DU-145 prostate 77.7% | SF-268 CNS 56.3% | SF-295 CNS 41.7% | SF-539 CNS 33.2% | M14 melanoma 35.9% | HCT-15 colon 12% | HT29 colon 27.3% | SNB-75 CNS 72.6% | SNB-19 CNS 56.3% | PC-3 prostate 36.6% | SK-MEL-5 melanoma 26.9% | UACC-62 melanoma 26.3%
active: NCI-H522 lung -13.6% | HL-60(TB) leukemia 0.224%
